Measured values taken from PubChem BioAssay (NCATS).
Records with an inconclusive call do not appear. Activity calls are given as the source filed them. Calls follow the shape of the dose curve; as a rule, active = well fitted inhibition curve with a large enough effect; inconclusive = small, poorly fitted or top-dose-only effect; inactive = flat fitted curve, though single readings scatter.

These compounds were tested against Calcium and integrin-binding protein 1 (Homo sapiens) (UniProt Q99828) (assay: Primary qHTS for Identification of Calcium Integrin Binding Protein 1 (CIB1) Competitor (AID 1508620; also: top concentration of the series differs between compounds)). Conditions: CIB1-GST / FITC-alphaIIb peptide fluorescence polarization; series mostly up to 114 µM; activity change, negative = inhibition: at the top concentration.
Sequence of Calcium and integrin-binding protein 1 (Homo sapiens) (Q99828 whole entry, looked up): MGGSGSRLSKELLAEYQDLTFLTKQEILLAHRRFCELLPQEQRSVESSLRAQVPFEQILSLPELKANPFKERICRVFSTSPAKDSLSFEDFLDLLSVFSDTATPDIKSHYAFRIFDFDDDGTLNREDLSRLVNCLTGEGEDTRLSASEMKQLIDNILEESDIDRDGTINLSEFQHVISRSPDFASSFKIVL
Outline: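 Fluorescence polarization competition: GST-tagged CIB1 (1 uM final) preincubated with compound 15 min at room temperature, then FITC-labelled alphaIIb peptide (100 nM final) added. After 15 min at room temperature, polarization read at Ex 480/Em 540.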
% is scaled to controls: 0 for no effect and ±100 for the full control effect.

Structure (SMILES) | activity change, negative = inhibition
C=C1CC[C@H]2[C@@](C)(CCC(O)[C@@]2(C)CO)[C@@H]1CCC1=CCOC1=O (some centres undefined) | -4.52% [at 57.7 µM] (inactive)
CC(=O)c1cc(C(=O)N[C@@H](C)Cn2ccc(-c3ccc(C#N)c(Cl)c3)n2)[nH]n1 | -4.99% (inactive)
N#C[C@@H]1CCCN1C(=O)CNC12CC3CC(CC(O)(C3)C1)C2 | 3.45% (inactive)
CC(=O)O[C@H]1CC[C@H](C)[C@@]2(C)[C@H](OC(C)=O)c3c(C)coc3C(=O)[C@H]12 | 0.885% [at 57.7 µM] (inactive)
C[C@@H]1O[C@@H](O[C@H]2[C@H](OC(=O)[C@]34CCC(C)(C)C[C@H]3C3=CCC5[C@@]6(C)C[C@H](O)[C@H](O[C@@H]7O[C@H](CO)[C@@H](O)[C@H](O)[C@H]7O)[C@@](C)(CO)C6[C@H](O)C[C@@]5(C)[C@]3(C)C[C@H]4O)OC[C@H](O)[C@@H]2O)[C@H](O)[C@H](O)[C@H]1O[C@@H]1OC[C@@H](O)[C@H](O[C@H]2OC[C@](O)(CO)[C@H]2O)[C@H]1O (some centres undefined) | 3.47% [at 12.4 µM] (inactive)
CC(c1ncncc1F)C(O)(Cn1cncn1)c1ccc(F)cc1F (centres undefined) | -8.29% (inactive)
COc1cc2oc(-c3ccc(O)cc3O)cc2c(OC)c1CC=C(C)C | -3.51% [at 57.7 µM] (inactive)
COc1ccc([C@@]2(O)c3c(ccc(CC=C(C)C)c3O)NC(=O)[C@@H]2OC)cc1 | 0.567% [at 57.7 µM] (inactive)
C[C@@H]1O[C@@H](O[C@@H]2[C@@H](O[C@@H]3O[C@@H](C)[C@H](O[C@@H]4OC[C@H](O)[C@H](O[C@@H]5OC[C@@H](O)[C@H](O)[C@H]5O)[C@H]4O)[C@@H](O[C@@H]4OC[C@](O)(CO)[C@H]4O)[C@H]3O)[C@H](OC(=O)[C@]34CCC(C)(C)C[C@H]3C3=CCC5[C@@]6(C)C[C@H](O)[C@H](O[C@@H]7O[C@H](CO[C@@H]8OC[C@H](O)[C@H](O)[C@H]8O)[C@@H](O)[C@H](O)[C@H]7O)C(C)(C)C6CC[C@@]5(C)[C@]3(C)C[C@H]4O)OC[C@H]2O)[C@H](O)[C@H](O)[C@H]1O (some centres undefined) | -4.21% [at 12.4 µM] (inactive)
